Records with an inconclusive call do not appear. Calls of active or inactive are those of the source. Calls follow the shape of the dose curve; as a rule, active = well fitted curve in the direction sought with a large enough effect; inconclusive = small, poorly fitted or top-dose-only effect, or another doubt; inactive = no such curve, though single readings can be large; an effect the other way counts as inactive or inconclusive.
Tests used:
[1] = system: PA-1; assay: Primary qHTS to identify gynecologic anti-cancer compounds using libraries of approved drugs and bioactive compounds (AID 1345084); details: Gynecologic cancer cell panel viability, ATPlite luminescence, 48 h; series mostly up to 57.5 µM; also: nearly all actives have a fitted effect of over 55% in size
Procedure, shortened: (§1)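 Cells, 1,000 per well, were allowed to settle for 16 h at 37 C before compound addition. Five concentrations were tested for 48 h, and viability was read by ATPlite luminescence after 15 min at room temperature.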

[2] = system: SKOV3; assay: as above; details: Gynecologic cancer cell panel viability, ATPlite luminescence, 48 h; series mostly up to 57.5 µM
Procedure, shortened: as §1

[3] = system: Tov-21-G; assay: as above; details: Gynecologic cancer cell panel viability, ATPlite luminescence, 48 h; series mostly up to 57.5 µM
Procedure, shortened: as §1

[4] = system: Tov112D; assay: as above; details: Gynecologic cancer cell panel viability, ATPlite luminescence, 48 h; series mostly up to 57.5 µM
Procedure, shortened: as §1

[5] = Drug repurposing screens with cells derived from glioblastoma tumor samples (AID 1345199); details: GBM patient neurospheres viability, ATP luminescence, 48 h; also: nearly all actives have a fitted effect of over 40% in size
Procedure, shortened: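 Primary testing used CD133+ neurospheres from four GBM patients, seven concentrations, 48 h exposure and ATP-based viability; confirmation added three slower-growing patient lines.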

[6] = at 91.6 µM (top of the series), tumour line B
[7] = at 91.6 µM (top of the series), tumour line D
[8] = at 45.9 µM (top of the series), tumour line B
[9] = at 45.9 µM (top of the series), tumour line D
% is scaled to controls: 0 for no effect and ±100 for the full control effect; potency is read from the fitted curve at half-maximal effect.

C[C@]12Cc3cn[nH]c3C[C@@H]1CC[C@@H]1[C@@H]2CC[C@@]2(C)[C@H]1CC[C@]2(C)O
inactive: Potency [1] | outcome [2] | Potency [3] | Potency [4]

CC(C)(N)Cc1ccccc1Cl
inactive: Potency [1] | outcome [2] | Potency [3] | Potency [4]

C[C@]12CC[C@H]3[C@@H](CCC4=CC(=O)CC[C@@H]43)[C@@H]1CC[C@@H]2OC(=O)CCc1ccco1
inactive: outcome [2] | Potency [3] | Potency [4]
active: Potency [1] 25.1 µM

O=C(Nc1ccc(Br)cc1)c1cc(Br)cc(Br)c1O
inactive: Potency [1] | outcome [2] | Potency [3] | Potency [4]

CCN[C@H](C)Cc1cccc(C(F)(F)F)c1
inactive: Potency [1] | outcome [2] | Potency [3] | Potency [4] | activity, negative = cell killing [5, 6] -5.97% | activity, negative = cell killing [5, 7] -5.78%

CC(C(=O)c1ccccc1)N(C)C (configuration not stated)
inactive: Potency [1] | outcome [2] | Potency [3] | Potency [4]

CCCCCCCCCC(=O)O[C@H]1CC[C@H]2[C@@H]3CCC4=CC(=O)CC[C@@H]4[C@H]3CC[C@]12C
inactive: Potency [1] | outcome [2] | Potency [3] | Potency [4] | activity, negative = cell killing [5, 8] -3.32% | activity, negative = cell killing [5, 9] -5.94%

O=C(N/N=C/c1ccc([N+](=O)[O-])o1)c1cc([N+](=O)[O-])cc([N+](=O)[O-])c1O
inactive: Potency [1] | outcome [2] | Potency [3] | Potency [4] | activity, negative = cell killing [5, 8] -13.9% | activity, negative = cell killing [5, 9] -24.1%

C=CCC1(C(C)CC)C(=O)NC(=O)NC1=O (configuration not stated)
inactive: Potency [1] | outcome [2] | Potency [3] | Potency [4]

CCCOC(=O)c1cncn1C(C)c1ccccc1 (configuration not stated)
inactive: Potency [1] | outcome [2] | Potency [3] | Potency [4]

O=c1[nH]c2ccccc2n1C1CCNCC1
inactive: Potency [1] | outcome [2] | Potency [3] | Potency [4]

CC(C)(C)NCC(O)c1ccccc1Cl (configuration not stated)
inactive: Potency [1] | outcome [2] | Potency [3] | Potency [4] | activity, negative = cell killing [5, 8] -9.73% | activity, negative = cell killing [5, 9] -4.92%

Clc1ccc(C(c2ccc(Cl)cc2)C(Cl)(Cl)Cl)cc1
inactive: Potency [1] | outcome [2] | Potency [3] | Potency [4]
active: Potency ([5]; tumour line A) 11.2 µM

C[C@@H]1CC2=CC(=O)CC[C@@H]2[C@H]2CC[C@@]3(C)[C@@H](CC[C@]3(C)O)[C@@H]21
inactive: Potency [1] | outcome [2] | Potency [3] | Potency [4]

CC(=O)OCC1=C(C(=O)O)N2C(=O)[C@@H](N)[C@H]2SC1
inactive: Potency [1] | outcome [2] | Potency [3] | Potency [4] | activity, negative = cell killing ([5]; at 21.2 µM (top of the series), tumour line B) -6.05% | activity, negative = cell killing ([5]; at 21.2 µM (top of the series), tumour line D) -13.7% | activity, negative = cell killing ([5]; at 21.3 µM (top of the series), tumour line A) -21.2%

O=C1OC(CCN2CCCCC2)OC1(c1ccccc1)c1ccccc1 (configuration not stated)
inactive: Potency [1] | outcome [2] | Potency [3] | Potency [4]

CC(=O)C1CCOC1=O (configuration not stated)
inactive: Potency [1] | outcome [2] | Potency [3] | Potency [4]

CN1C(=O)COc2c(C(=O)NC3CN4CCC3CC4)cc(Cl)cc21 (configuration not stated)
active: Potency ([5]; tumour line A) 22.4 µM
inactive: Potency [1] | outcome [2] | Potency [3] | Potency [4]

c1ccc(N2CCNCC2)cc1
inactive: Potency [1] | outcome [2] | Potency [3] | Potency [4]

CC(Cc1ccccc1)N(C)Cc1ccco1 (configuration not stated)
inactive: Potency [1] | outcome [2] | Potency [3] | Potency [4]

COc1cc(CCN)cc(OC)c1OC
inactive: Potency [1] | outcome [2] | Potency [3] | Potency [4] | activity, negative = cell killing ([5]; at 108 µM (top of the series), tumour line B) -15.3% | activity, negative = cell killing ([5]; at 108 µM (top of the series), tumour line D) 5.13%

CCOP(=S)(OCC)Oc1ccc2c(C)c(Cl)c(=O)oc2c1
inactive: Potency [1] | outcome [2] | Potency [3] | Potency [4] | activity, negative = cell killing [5, 8] -3.04% | activity, negative = cell killing [5, 9] 6.08%

CCN[C@@H](C)Cc1cccc(C(F)(F)F)c1
inactive: Potency [1] | outcome [2] | Potency [3] | Potency [4] | activity, negative = cell killing [5, 6] 2.77% | activity, negative = cell killing [5, 7] -1.09%

CC[N+]1(CC)CCC(OC(=O)C(O)(c2ccccc2)c2ccccc2)C1 (configuration not stated)
inactive: Potency [1] | outcome [2] | Potency [3] | Potency [4]

C[C@]12CC[C@H]3[C@@H](CC[C@@]45O[C@H]4C(O)=C(C#N)C[C@]35C)[C@H]1CC[C@H]2O
inactive: Potency [1] | outcome [2] | Potency [3] | Potency [4]

ClCCN1CCCC1
inactive: Potency [1] | outcome [2] | Potency [3] | Potency [4]

CCC(CC)(CNC(=O)CCCO)c1cccc(OC)c1
inactive: Potency [1] | outcome [2] | Potency [3] | Potency [4]

CC(C)(C)NCC(O)c1cc(Cl)c(N)c(C(F)(F)F)c1 (configuration not stated)
inactive: Potency [1] | outcome [2] | Potency [3] | Potency [4] | activity, negative = cell killing [5, 8] -7.42% | activity, negative = cell killing [5, 9] -9.1%

C=C(C)[C@H]1CN[C@H](C(=O)O)[C@H]1CC(=O)O
inactive: Potency [1] | outcome [2] | Potency [3] | Potency [4] | activity, negative = cell killing [5, 8] -14.8% | activity, negative = cell killing [5, 9] -15.4%

CCC(C)C(C)(COC(N)=O)COC(N)=O (configuration not stated)
inactive: Potency [1] | outcome [2] | Potency [3] | Potency [4]

Clc1ccccc1N1CCNCC1
inactive: Potency [1] | outcome [2] | Potency [3] | Potency [4]
